# Assay results published in PubChem BioAssay AID540257 (Southern Research Specialized Biocontainment Screening …, 2011).
# Among all 1,800 compounds or so, about 15 (0.8%) were called active. How the calls were made is not given here. A selection follows. A call without a number means that no potency is given here. Potency and affinity values are given separately.
# Assay: antiviral activity against H1N1 influenza, dose response, cell-based, strain KY136 (AID 540257)
# Conditions: H1N1 KY136 influenza antiviral cell assay, % inhibition; series mostly up to 40 µM
row,SMILES,outcome
1,CC(=O)NC(c1ccccc1)c1cc([N+](=O)[O-])c2cccnc2c1O (stereo not given),inactive
2,Nc1[nH]c(N=NC(=O)c2ccccc2O)c2ccccc12,inactive
3,COc1cc(-c2n[nH]c(=S)n2-c2cccc(C(F)(F)F)c2)cc(OC)c1OC,inactive
4,O=C(CCCN1C(=O)/C(=C/c2ccc3c(c2)OCO3)SC1=S)Nc1ccc(C(=O)O)cc1,inactive
5,CN1CCN(NC(=O)CN2C(=O)/C(=C/c3ccccc3Cl)SC2=S)CC1,inactive
6,CCOC(=O)c1ccc(Nc2c(CC)c(C)nc3ncnn23)cc1,inactive
7,COc1ccccc1N1CCN(C(=O)CCCn2c(=O)[nH]c3ccsc3c2=O)CC1,inactive
8,O=C1CCCC2=C1C1(CCCCC1)N=C(Nc1nc3ccccc3s1)N2,inactive
9,O=C(O)c1cccc2c1/C(=N/O)c1ccccc1-2,inactive
10,O=C(COC(=O)c1ccc([N+](=O)[O-])cc1)Nc1cccnc1Cl,inactive
11,C[n+]1c(/C=C/c2ccc(O)cc2)ccc2ccccc21,inactive
12,COc1cc(C=NO)nc(-c2ccccn2)c1,inactive
13,O=[N+]([O-])c1cccc(C=Nc2cc3c(cc2Br)OCCO3)c1,inactive
14,CCOc1ccccc1CNC(=O)c1ccc2c(c1)N(CC)CCS2,inactive
15,Clc1ccc(-c2nnc(N3CCCC3)nn2)cc1,inactive
16,CCCS(=O)(=O)n1nc(-c2ccccc2)cc1N,inactive
17,O=C(Nc1ccc(N2CCOCC2)cc1)Nc1ccc(Cl)c(Cl)c1,inactive
18,O=C1CC(c2ccccc2)Cc2nc(NCc3ccco3)ncc21 (stereo not given),inactive
19,Nc1nc(Nc2ccccc2)nc(NCc2ccco2)c1[N+](=O)[O-],inactive
20,C=CC[n+]1c(/C=C2\C=Cc3cc(C)ccc3N2CC)ccc2ccccc21,inactive
21,O=C1C(=C(c2ccccc2)c2ccccc2)Nc2ccccc21,inactive
22,O=C(CN1CCN(S(=O)(=O)c2ccccc2)CC1)Nc1ccc(N2CCOCC2)cc1,inactive
23,O=S(=O)(c1cccs1)N1CCN(CC(O)COc2cc(Cl)ccc2Cl)CC1 (stereo not given),inactive
24,O=C(CCc1ccccc1)Nc1cc2c(cc1Cl)OCCO2,inactive

row,SMILES,outcome
1,O=C(COC(=O)[C@H](Cc1c[nH]c2ccccc12)NC(=O)c1cccs1)NCc1ccccc1,inactive
2,O=C(Nc1ccccc1C(=O)NCc1cccnc1)c1ccc(Cl)cc1Cl,inactive
3,c1ccc(Cn2nnc3c(N4CCCCCC4)ncnc32)cc1,inactive
4,CCOC(=O)N1CCN(c2cc(=O)n(-c3ccc(C)cc3)c(=O)[nH]2)CC1,inactive
5,O=C1C(Nc2ccc(O)cc2)=C/C(=N/S(=O)(=O)c2cccs2)c2ccccc21,inactive
6,O=C(NC(=S)NNC(=O)c1cnccn1)c1ccc(Cl)cc1,inactive
7,O=C1CSC(=S)N1N=Cc1ccccc1O,inactive
8,O=C(Nc1cccc(Cl)c1)c1cc(N=Nc2ccc([N+](=O)[O-])cc2Cl)ccc1O,inactive
9,CC(=O)N1CCC(N(CCCOC(C)C)C(=O)Nc2ccc(Cl)cc2)CC1,inactive
10,CCOC(=O)c1c(C2CC2)csc1NC(=O)COC(=O)c1ccc[n+]([O-])c1,inactive
11,COCc1cc(=O)[nH]c(Nc2nc3ccccc3o2)n1,inactive
12,O=[N+]([O-])c1ccc(O)c(/C=N/Nc2nn[nH]n2)c1,inactive
13,Cc1ccc(C(=O)Nc2nc(-c3ccccn3)cs2)o1,inactive
14,COc1ccc(CC(=O)N2N=C(C)CC2(O)c2cccnc2)cc1OC (stereo not given),inactive
15,CCOc1ccc(OCCOCCn2ccnc2)cc1,inactive
16,Cc1ccc(S(=O)(=O)N2CCN(C(=O)c3ccc(N4CCCC4)c([N+](=O)[O-])c3)CC2)cc1,inactive
17,COc1ccc(CNC(=O)Cn2ccc([N+](=O)[O-])n2)cc1OC,inactive
18,CCN(C(C)=O)c1cnc(C=NNC(N)=S)c2ccccc12,inactive
19,Cc1cc2ncn(C(=O)c3c(-c4ccccc4Cl)noc3C)c2cc1C,inactive
20,Oc1c(C(Nc2ccccn2)c2ccccn2)ccc2cccnc12 (stereo not given),inactive
21,COc1ccc(N2CCN(CCNC(=O)Nc3ccc([N+](=O)[O-])cc3OC)CC2)cc1,inactive
22,CCOc1ccc(N=Cc2c(O)cc(C)oc2=O)cc1,inactive
23,CN(C)c1ccc(N=Nc2ccccc2C(=O)OCC(=O)N(C)c2ccccc2)cc1,inactive
24,NC(=O)NC(=O)CC1S/C(=N/N=C2\CSC(=O)N2)NC1=O (stereo not given),inactive

row,SMILES,outcome
1,CC(=O)Oc1ccc(NC(=O)Cc2ccccc2)cc1,inactive
2,COc1ccc2cc3c(N)nn(C(=O)Cc4ccccc4OC)c3nc2c1,inactive
3,CN(C)c1ccc(CN2CC=C(c3ccc(F)cc3)CC2)cc1,inactive
4,CC(NS(C)(=O)=O)C(c1cccs1)N1CCN(c2ccccc2)CC1 (stereo not given),inactive
5,Cc1ccccc1NC(=S)N/N=C/c1ccc(O)cc1O,inactive
6,O=C(N/N=C/c1ccco1)Nc1ccccc1,inactive
7,COc1ccc(C2C3=C(CC(C)(C)CC3=O)Oc3ncn(Cc4ccco4)c(=N)c32)cc1 (stereo not given),inactive
8,Cc1ccccc1CNC(=O)CCC(=O)N1CCOc2ccc(Cl)cc21,inactive
9,CCC(C)NC(=O)CN1C(=O)COc2ccc(S(=O)(=O)N3CCOCC3)cc21 (stereo not given),inactive
10,CS(=O)(=O)N1CCC(Oc2cccc(C(=O)NCCCC3CCCC3)c2)CC1,inactive
11,CC(/C=C/c1ccccc1)=N\NC(=O)Cn1nc(C)cc1C,inactive
12,O=C(Cn1c(=O)c(C(F)(F)F)nc2ccccc21)N1CCC2(CC1)OCCO2,inactive
13,Cc1cccn2c(=O)c(C=C(C#N)C#N)c(N3CCN(c4ccccc4)CC3)nc12,inactive
14,CCCCN1C(=O)NC2NC(=O)NC21 (stereo not given),inactive
15,CC(C)C(C(=O)Nc1ccccc1F)N1C(=O)c2ccccc2C1=O (stereo not given),inactive
16,O=C(Nc1ccccc1)c1ccc[n+](Cc2ccc([N+](=O)[O-])cc2)c1,inactive
17,O=C1C(NS(=O)(=O)c2cccs2)=C(N2CCN(c3ccccc3)CC2)C(=O)c2ccccc21,inactive
18,Fc1cccc(Nc2ncnc3c2cnn3-c2ccccc2)c1,inactive
19,O=C1c2ccccc2C(=O)c2c1cccc2N1CCOCC1,inactive
20,O=C(N/N=C/C1C(=O)NC(=S)N(c2ccccc2)C1=O)c1cc(Br)c(O)c(Br)c1 (stereo not given),inactive
21,CCOC(=O)c1sc(NC(=O)c2ccc3ncsc3c2)nc1C,inactive
22,O=[N+]([O-])c1cc(Br)c2nsnc2c1N1CCOCC1,inactive
